SMILES strings stand for the structures. Results filed as inconclusive are left out. A call without a number means that no potency is given here. Calls of active or inactive are those of the source. Calls come from the whole dose curve; as a rule, active = well fitted cell-killing curve with a large enough effect; inconclusive = small, poorly fitted or top-dose-only effect, or effect the other way; inactive = flat fitted curve, though single readings scatter.

In this assay the test system is CAOV3. Nature of the assay: Primary qHTS to identify gynecologic anti-cancer compounds using libraries of approved drugs and bioactive compounds (AID 1345084). Note: nearly all actives have a fitted effect of over 55% in size. Particulars: Gynecologic cancer cell panel viability, ATPlite luminescence, 48 h; series mostly up to 57.5 µM. From the text: National Center for Advancing Translational Sciences [NCATS] Assay Overview: Chemotherapeutic drug responses vary from cancer to cancer and from patient to patient. These variations could be caused by a number of factors including patient genomic background, tumor mutations, tumor heterogeneity, and aspects of drug treatment. Chemotherapeutic drug resistance is also a common issue and can lead to ineffective treatment and patient death. Here we have profiled the cell killing effects of thousands of compounds to characterize the responses in three gynecological cancers, identify cancer-selective compounds, and understand the diversity of responses to these compounds from pan-cancer suppressors to single cell line selective compounds. In this assay, we screened a 7,914 compound drug library that included approved drug and bioactive compounds in six ovarian, three cervical, and […] placental cancer cell lines using the ATPlite assay for cell viability. […] The cervical cancer cell lines included HeLa, Ca Ski, and C-33 A. The placental cancer cell lines included JEG-3. HEK 293T cells were used as the control cell line to determine the selectivity index. ATPlite is a luminescence based assay reliant on the conversion of a luciferase substrate to light in the presence of ATP. As a cytotoxic compound will suppress growth and decrease the number of cells, the concentration of ATP will decrease, and less light signal will be detected in the well.
Assay Protocol Summary: 1,000 cells in 4 uL of media were dispensed into white, solid bottom 1536-well plates using a Multidrop Combi (Thermo Scientific). The Assay plates were incubated for 16 hours at 37 C with 5% CO2 in assay plates, followed by the addition of 23 nL of DMSO or drug dissolved in DMSO. Each compound was assayed in five concentrations (0.092, 0.46, 2.3, 11.5, and 57.5 uM), using the automated Wako 1536 Pin Tool workstation and incubated at 37 C with 5% CO2 48 hours. 4 uL of ATPlite, the ATP monitoring reagent, was then added to the each well of the assay plates using the Multidrop Combi reagent dispenser followed by incubation for 15 minutes at room temperature. The resulting luminescence was measured using the ViewLux plate reader.
In general terms: In qHTS, concentration-response curves come from the screen itself.
In the case of `C#CC1(O)CC[C@H]2[C@@H]3CCC4=CCCC[C@@H]4[C@H]3CC[C@@]21C` (stereo not given in full), the Potency entry was “inactive”. The value for `S=c1[nH]c2ccccc2s1` was “inactive”; that for `N=C(N)N` was “inactive”. Regarding `Cc1c(N)c(=O)n(-c2ccccc2)n1C`, the Potency result is “inactive”. The value for `COc1ccc(-c2cc(=S)ss2)cc1` was “inactive”; that for `CCNc1nc2c(ncn2[C@H]2C[C@H](O)[C@@H](CO)O2)c(=O)[nH]1` was “inactive”. On to `Cc1ccc2c(n1)Oc1ccc(C(C)C(=O)OCC(=O)N(C)C)cc1C2` (stereo not given), for which the Potency result was “inactive”.

For the compound `NC(=O)C(c1ccccc1)(c1ccccc1)[C@@H]1CCN(CCc2ccc3c(c2)CCO3)C1`, the Potency entry is “inactive”.

On to `Nc1ccc(O)c(C(=O)O)c1`, for which the Potency entry was “inactive”. Turning to `Cc1c(C(=O)O)c(O)cc2c1C(=O)c1c(O)c([C@@H]3O[C@H](CO)[C@@H](O)[C@H](O)[C@H]3O)c(O)c(O)c1C2=O`, the Potency entry is “inactive”. Take `c1ccc2sc(SSc3nc4ccccc4s3)nc2c1`: the Potency result was “inactive”.

On to `O=C(Nc1ccc2c(c1)CCN(Cc1ncn[nH]1)C2)c1ccccc1-c1ccc(C(F)(F)F)cc1`, for which the Potency result is “inactive”. The value for `CC(=O)O[C@H]1C[C@@]2(C)[C@@H](C[C@@H](O)[C@H]3[C@@]4(C)CC[C@@H](O)[C@@H](C)[C@@H]4CC[C@@]32C)/C1=C(\CCC=C(C)C)C(=O)O` was “inactive”; that for `CC1(C)S[C@@H]2[C@H](NC(=O)[C@H](N)c3ccc(O)cc3)C(=O)N2[C@H]1C(=O)O` was “inactive”; that for `CCOc1ccc2nc(S(N)(=O)=O)sc2c1` was “inactive”. Consider `O=C(O)[C@H](CC(=O)N1C[C@H]2CCCC[C@H]2C1)Cc1ccccc1`, for which the Potency result was “inactive”. For the compound `Oc1c(Br)cc(Br)c2cccnc12`, the Potency result is “inactive”. For the compound `Cc1c(Nc2ncccc2C(=O)O)cccc1C(F)(F)F`, the Potency result is “inactive”. With `CC1(C)[C@@H](O)CC[C@]2(C)[C@H]3C(=O)C=C4[C@@H]5C[C@@](C)(C(=O)O)CC[C@]5(C)CC[C@@]4(C)[C@]3(C)CC[C@@H]12`, the Potency result is “inactive”.

For `COc1cc(NC(C)CCCN)c2ncccc2c1` (stereo not given), the Potency result is “inactive”. Consider `CCCCCCCCCCCCOCCO`, for which the Potency result was “inactive”. Turning to `O=[N+]([O-])c1ccc(CNc2nc(NCc3cccc(C(F)(F)F)c3)nc3nc[nH]c23)cc1`, the Potency entry is “inactive”. On to `CCCCCCCCCCCCCCCC(=O)OC(C)C`, for which the Potency entry is “inactive”.

Regarding `Fc1ccc2[nH]c(CN3CCN(c4ccccn4)CC3)cc2c1`, the Potency entry is “inactive”. Turning to `CS(=O)(=O)c1ccc(-n2nc(C(F)(F)F)cc2-c2ccc(F)cc2)cc1`, the Potency result is “inactive”. Turning to `CCCC(=O)OC[C@@H](OC(=O)CCC)[C@@H](OC(=O)CCC)[C@H](Cn1c2nc(=O)[nH]c(=O)c-2nc2cc(C)c(C)cc21)OC(=O)CCC`, the Potency entry was “inactive”.

With `Cc1onc(-c2c(F)cccc2Cl)c1C(=O)N[C@@H]1C(=O)N2[C@@H]1SC(C)(C)[C@@H]2C(=O)O`, the Potency result was “inactive”.

With `CN1[C@@H]2CC[C@H]1CC(OC(c1ccccc1)c1ccccc1)C2` (stereo not given in full), the Potency result was “inactive”. `O=Cc1ccc(O)c(O)c1O`: the Potency result is “inactive”. The value for `Cc1cc(O)c2ccccc2c1O` was “inactive”; that for `C=CCCCCCCCCC(=O)O` was “inactive”; that for `CC(C)(C)c1nnc(NS(=O)(=O)c2ccc(N)cc2)s1` was “inactive”. `O=C1CN(/N=C/c2ccc([N+](=O)[O-])o2)C(=O)N1`: the Potency result was “inactive”. The value for `CC(C(=O)O)c1ccc(C(=O)c2ccccc2)s1` (stereo not given) was “inactive”; that for `CC1(C)S[C@@H]2[C@H](NC(=O)[C@H](N)c3ccccc3)C(=O)N2[C@H]1C(=O)O` was “inactive”; that for `C/C(=N\O)c1ccc(OCC(=O)N2CCCCC2)cc1` was “inactive”.

For `Nc1ccc(C(=O)O)c(O)c1`, the Potency result is “inactive”.

As to `CC1(C)[C@@H](O[C@H]2O[C@H](C(=O)O)[C@@H](O)[C@H](O)[C@H]2O[C@@H]2O[C@H](C(=O)O)[C@@H](O)[C@H](O)[C@H]2O)CC[C@]2(C)[C@H]3C(=O)C=C4[C@@H]5C[C@@](C)(C(=O)O)CC[C@]5(C)CC[C@@]4(C)[C@]3(C)CC[C@@H]12`, the Potency entry was “inactive”. With `C#C[C@]1(O)CC[C@H]2[C@@H]3CCc4cc(O)ccc4[C@H]3CC[C@@]21C`, the Potency entry was “inactive”. As to `Clc1ccccc1-c1nc(-c2ccncc2)no1`, the Potency entry was “inactive”.

The record behind these values is PubChem BioAssay (NCATS).
